Read-out in experiment [1]: Intercellular Adhesion Molecule 1 (ICAM1), ICAM1 (gene 3383)
The experiment can be described thus: BSK_3C_ICAM1: BioMAP Diversity Plus: 3C Assay for Intercellular Adhesion Molecule 1 (ICAM1) Biomarker Activity (AID 2283003; active means hit-call score of the fitted dose curve at least 0.9, where 1 is the maximum; inactive means score below 0.9). To be noted: primary human endothelial cells (HUVEC); actives raise or lower the signal. The method in brief: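 Using DMSO as baseline, bidirectional curve fitting was applied to ICAM-1 ELISA signals from HUVEC in the 3C system, measured 24 h after compound addition.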

Experiment [2] is described as follows: BSK_3C_Proliferation: Cell Proliferation Assessment in the BioMAP Diversity Plus: 3C Assay (AID 2283006; active means hit-call score of the fitted dose curve at least 0.9, where 1 is the maximum; inactive means score below 0.9). To be noted: primary human endothelial cells (HUVEC). The method in brief: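 Measured here: sulforhodamine B (0.1%) staining of TCA-fixed sub-confluent umbilical vein endothelial cultures 48 h post-dosing, absorbance 560 nm. DMSO served as negative control and baseline; both signal gain and loss were modelled.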

Experiment [3] addresses human RAR-related Orphan Receptor gamma (RORg), RORC (gene 6097) (UniProt P51449). Nature of the experiment: ATG_RORg_TRANS: Attagene TRANS-FACTORIAL HepG2 Assay for human RAR-related Orphan Receptor gamma (RORg) (AID 2283011).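 On AC50: potency for induction of reporter transcripts above DMSO so activators.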 In short, it runs like this:
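Chimeric RORg-Gal4 transactivation in transfected HepG2; 24 h exposure; RT-PCR/capillary electrophoresis readout of reporter mRNA, DMSO baseline.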

Experiment [4] has as its target human Retinoid X Receptor beta (RXRb), RXRB (gene 6257) (UniProt P28702). Nature of the experiment: ATG_RXRb_TRANS: Attagene TRANS-FACTORIAL HepG2 Assay for human Retinoid X Receptor beta (RXRb) (AID 2283013). In short, it runs like this: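 After a 24 h incubation with test chemical, transfected HepG2 cells carrying NR-Gal4 fusions and GAL4-UAS reporter transcription units yield RNA whose reporter cDNA is FAM-labelled, HpaI-cut and sized by capillary electrophoresis; increases over DMSO are scored.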

Experiment [5] deals with human Thyroid Receptor alpha (THRa1), THRA (gene 7067) (UniProt P10827). Nature of the experiment: ATG_THRa1_TRANS: Attagene TRANS-FACTORIAL HepG2 Assay for human Thyroid Receptor alpha (THRa1) (AID 2283014). The method in brief:
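Measured here is mRNA from a GAL4-UAS reporter in transfected HepG2 cells carrying a Gal4-fused receptor, 24 h post-dose. DMSO served as negative control and baseline.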

Read-out in experiment [6]: E-selectin (Homo sapiens) (UniProt P16581)
The experiment can be described thus: BSK_3C_Eselectin: BioMAP Diversity Plus: 3C Assay for Eselectin Biomarker Activity (AID 2283015; active means hit-call score of the fitted dose curve at least 0.9, where 1 is the maximum; inactive means score below 0.9;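 further: cell surface E-selectin protein quantified by ELISA 24 h after dosing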). To be noted: primary human endothelial cells (HUVEC); actives raise or lower the signal. The method in brief: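 Endpoint derived by bidirectional fitting against DMSO vehicle; signal is ELISA-detected E-selectin from primary HUVEC at 24 h post-dosing, with parallel SRB staining (0.1% SRB, 560 nm) flagging cytotoxicity.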

Read-out in experiment [7]: Interleukin-1 alpha (IL1a), IL1A (gene 3552)
Nature of the experiment: BSK_BE3C_IL1a: BioMAP Diversity Plus: BE3C Assay for Interleukin-1 alpha (IL1a) Biomarker Activity (AID 2283016; active means hit-call score of the fitted dose curve at least 0.9, where 1 is the maximum; inactive means score below 0.9). To be noted: primary human bronchial epithelial cells; actives raise or lower the signal. The method in brief:
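Measured in human lung primary bronchial epithelial cells: IL-1a by ELISA at 24 h after dosing, with bidirectional fitting against DMSO.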

Read-out in experiment [8]: Monocyte Chemoattractant Protein-1 (MCP1), CCL2 (gene 6347)
The experiment can be described thus: BSK_3C_MCP1: BioMAP Diversity Plus: 3C Assay for Monocyte Chemoattractant Protein-1 (MCP1) Biomarker Activity (AID 2283017; active means hit-call score of the fitted dose curve at least 0.9, where 1 is the maximum; inactive means score below 0.9). To be noted: primary human endothelial cells (HUVEC); actives raise or lower the signal. In short, it runs like this: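 Using human vascular primary endothelium, researchers measured MCP-1 by ELISA 24 h after treatment, with DMSO serving as negative control for bidirectional fitting.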

Read-out in experiment [9]: Monocyte Chemoattractant Protein-1 (MCP1), CCL2 (gene 6347)
The experiment can be described thus: BSK_4H_MCP1: BioMAP Diversity Plus: 4H Assay for Monocyte Chemoattractant Protein-1 (MCP1) Biomarker Activity (AID 2283018; active means hit-call score of the fitted dose curve at least 0.9, where 1 is the maximum; inactive means score below 0.9). Conditions: primary human endothelial cells (HUVEC); actives raise or lower the signal. The method in brief:
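Primary human umbilical vein endothelium is exposed to chemical for 24 h before MCP-1 is assayed by ELISA. Concentration-response fitted bidirectionally relative to DMSO.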

Read-out in experiment [10]: Human Leukocyte Antigen - DR isotype (HLADR), HLA-DRA (gene 3122)
The experiment can be described thus: BSK_3C_HLADR: BioMAP Diversity Plus: 3C Assay for Human Leukocyte Antigen - DR isotype (HLADR) Biomarker Activity (AID 2283019; active means hit-call score of the fitted dose curve at least 0.9, where 1 is the maximum; inactive means score below 0.9;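 further: ELISA of cell-surface HLA-DR on HUVEC 24 h after dosing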). Conditions: primary human endothelial cells (HUVEC); actives raise or lower the signal. In short, it runs like this: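 Compound added to primary HUVEC cultures, 24 h incubation, then HLA-DR determined by ELISA; endpoint derived by bidirectional fitting relative to DMSO negative control.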

Read-out in experiment [11]: Interleukin-8 (IL8), CXCL8 (gene 3576)
The experiment can be described thus: BSK_3C_IL8: BioMAP Diversity Plus: 3C Assay for Interleukin-8 (IL8) Biomarker Activity (AID 2283020; active means hit-call score of the fitted dose curve at least 0.9, where 1 is the maximum; inactive means score below 0.9). Conditions: primary human endothelial cells (HUVEC); actives raise or lower the signal. The method in brief: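 Using DMSO-treated wells as the baseline, bidirectional curve fitting was applied to ELISA-measured IL-8 from human umbilical vein endothelial cultures sampled 24 h after compound addition.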

In experiment [12] the target is human Retinoic Acid Receptor beta (RARb), RARB (gene 5915) (UniProt P10826). The experiment can be described thus: ATG_RARb_TRANS: Attagene TRANS-FACTORIAL HepG2 Assay for human Retinoic Acid Receptor beta (AID 2283004). The method in brief:
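Fluorescent capillary-electrophoresis detection of GAL4-UAS reporter mRNA defines the endpoint, with induction over DMSO-treated wells scored as activity. Transiently transfected human hepatoma HepG2 cells expressing exogenous NR–Gal4 proteins are exposed to test chemicals for 24 h.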

The target of experiment [13] is Peroxisome proliferator-activated receptor gamma (Homo sapiens) (UniProt P37231). The experiment can be described thus: ATG_PPARg_TRANS: Attagene TRANS-FACTORIAL HepG2 Assay for human Peroxisome Proliferator-activated Receptor-gamma (PPARg) (AID 2283007). The method in brief:
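HepG2 cells transiently transfected with multiplexed GAL4-UAS reporter units and exogenous chimeric NR-Gal4 proteins; reporter mRNA quantified after 24 h compound exposure by RT-PCR, fluorescent labelling, HpaI digestion and capillary electrophoresis; gain-of-signal fitted versus DMSO baseline.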

In experiment [14] the target is Nuclear receptor subfamily 1 group I member 2 (Homo sapiens) (UniProt O75469). Nature of the experiment: ATG_PXR_TRANS: Attagene TRANS-FACTORIAL HepG2 Assay for human Pregnane X Receptor (PXR) (AID 2283008). In short, it runs like this:
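HepG2 transfected (FuGene 6) with GAL4-UAS reporter units + PXR-Gal4 chimera; dosed 24 h. Total RNA → oligo(dT) RT → PCR → 6-FAM primer extension → HpaI cut → CE. Gain-of-signal vs DMSO.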

In experiment [15] the target is Retinoic acid receptor RXR-alpha (Homo sapiens) (UniProt P19793). The experiment can be described thus: ATG_RXRa_TRANS: Attagene TRANS-FACTORIAL HepG2 Assay for human Retinoid X Receptor alpha (RXRa) (AID 2283012). In short, it runs like this:
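Chimeric NR-GAL4 trans-activation in HepG2, 24 h treatment; reporter transcripts quantified by fluorescence on capillary electrophoresis, analysed for upward change from DMSO.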

Experiment [16] addresses human RAR-related Orphan Receptor beta (RORb), RORB (gene 6096) (UniProt Q92753). The experiment can be described thus: ATG_RORb_TRANS: Attagene TRANS-FACTORIAL HepG2 Assay for human RAR-related Orphan Receptor beta (RORb) (AID 2283010). In short, it runs like this:
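Multiplexed transcription-factor reporter assay: HepG2 cells transiently carrying NR-Gal4/GAL4-UAS constructs, 24 h treatment, mRNA quantified by RT-PCR plus capillary electrophoresis fluorescence; activity scored as induction over DMSO.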

The target in experiment [17] is human Retinoic Acid Receptor gamma (RARg), RARG (gene 5916) (UniProt P13631). Nature of the experiment: ATG_RARg_TRANS: Attagene TRANS-FACTORIAL HepG2 Assay for human Retinoic Acid Receptor gamma (RARg) (AID 2283009). The method in brief:
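Gain-of-signal relative to DMSO is reported from fluorescent capillary electrophoresis of RT-PCR reporter products. These came from HepG2 cells expressing transfected RARg-GAL4 chimeras with UAS reporters, harvested 24 h after dosing.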

Experiment [18] deals with Retinoic acid receptor alpha (Homo sapiens) (UniProt P10276). Nature of the experiment: ATG_RARa_TRANS: Attagene TRANS-FACTORIAL HepG2 Assay for human Retinoic Acid Receptor alpha (RARa) (AID 2283005). The method in brief:
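HepG2 transiently transfected with multiplex GAL4-UAS reporter units including a human RARa–GAL4 chimera; 24 h compound exposure. Reporter mRNA quantified by RT-PCR, 6-FAM labeling and capillary electrophoresis; gain of signal versus DMSO.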

Among the data in PubChem BioAssay (EPA / NIEHS) are outcome and AC50 values, retold here.

Results filed as inconclusive are left out. Active and inactive are the calls of the source. How the source made its calls, unless noted: active means hit-call score of the fitted dose curve at least 0.9, where 1 is the maximum; inconclusive means response in the unintended direction; inactive means score below 0.9.

Retinoic acid receptor alpha (Homo sapiens), sequence (P10276 whole entry, looked up, the tested form may be a part): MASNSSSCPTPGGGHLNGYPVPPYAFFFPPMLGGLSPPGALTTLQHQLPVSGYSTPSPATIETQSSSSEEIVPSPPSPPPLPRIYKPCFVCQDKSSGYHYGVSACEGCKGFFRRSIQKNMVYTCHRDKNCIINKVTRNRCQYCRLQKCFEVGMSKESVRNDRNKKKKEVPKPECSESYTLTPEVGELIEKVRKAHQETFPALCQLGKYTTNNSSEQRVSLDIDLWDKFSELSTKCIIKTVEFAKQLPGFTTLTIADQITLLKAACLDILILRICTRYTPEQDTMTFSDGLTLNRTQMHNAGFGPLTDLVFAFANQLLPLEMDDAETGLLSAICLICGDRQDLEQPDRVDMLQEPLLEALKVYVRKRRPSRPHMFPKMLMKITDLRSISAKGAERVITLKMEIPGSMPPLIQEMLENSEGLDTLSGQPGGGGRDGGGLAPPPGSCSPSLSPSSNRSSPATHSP
human RAR-related Orphan Receptor beta (RORb), RORB (gene 6096), sequence (Q92753 whole entry, looked up, the tested form may be a part): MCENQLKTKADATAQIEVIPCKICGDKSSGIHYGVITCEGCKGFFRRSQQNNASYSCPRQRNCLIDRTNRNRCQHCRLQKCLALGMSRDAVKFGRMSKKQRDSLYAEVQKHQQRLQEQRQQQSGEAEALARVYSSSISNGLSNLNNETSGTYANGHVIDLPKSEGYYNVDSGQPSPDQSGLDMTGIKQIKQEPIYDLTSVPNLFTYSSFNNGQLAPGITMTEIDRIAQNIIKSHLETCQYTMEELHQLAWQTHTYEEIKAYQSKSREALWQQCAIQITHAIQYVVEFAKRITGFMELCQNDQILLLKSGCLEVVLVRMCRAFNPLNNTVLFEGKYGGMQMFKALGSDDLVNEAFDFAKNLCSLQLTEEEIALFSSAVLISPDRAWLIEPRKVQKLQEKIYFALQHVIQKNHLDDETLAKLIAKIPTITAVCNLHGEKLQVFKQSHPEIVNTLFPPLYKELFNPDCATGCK
human Retinoic Acid Receptor gamma (RARg), RARG (gene 5916), sequence (P13631 whole entry, looked up, the tested form may be a part): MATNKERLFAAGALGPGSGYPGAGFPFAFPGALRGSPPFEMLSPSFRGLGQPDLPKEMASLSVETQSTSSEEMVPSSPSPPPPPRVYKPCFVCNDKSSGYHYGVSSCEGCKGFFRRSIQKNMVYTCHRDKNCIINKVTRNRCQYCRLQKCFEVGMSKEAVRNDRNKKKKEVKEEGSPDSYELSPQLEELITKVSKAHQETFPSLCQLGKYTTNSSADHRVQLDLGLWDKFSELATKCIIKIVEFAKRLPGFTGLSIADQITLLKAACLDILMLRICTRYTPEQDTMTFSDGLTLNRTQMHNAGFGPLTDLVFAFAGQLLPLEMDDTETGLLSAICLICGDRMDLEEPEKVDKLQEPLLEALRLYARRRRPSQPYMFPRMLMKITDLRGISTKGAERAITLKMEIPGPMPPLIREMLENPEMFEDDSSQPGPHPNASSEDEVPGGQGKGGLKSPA
Nuclear receptor subfamily 1 group I member 2 (Homo sapiens), sequence (O75469 whole entry, looked up, the tested form may be a part): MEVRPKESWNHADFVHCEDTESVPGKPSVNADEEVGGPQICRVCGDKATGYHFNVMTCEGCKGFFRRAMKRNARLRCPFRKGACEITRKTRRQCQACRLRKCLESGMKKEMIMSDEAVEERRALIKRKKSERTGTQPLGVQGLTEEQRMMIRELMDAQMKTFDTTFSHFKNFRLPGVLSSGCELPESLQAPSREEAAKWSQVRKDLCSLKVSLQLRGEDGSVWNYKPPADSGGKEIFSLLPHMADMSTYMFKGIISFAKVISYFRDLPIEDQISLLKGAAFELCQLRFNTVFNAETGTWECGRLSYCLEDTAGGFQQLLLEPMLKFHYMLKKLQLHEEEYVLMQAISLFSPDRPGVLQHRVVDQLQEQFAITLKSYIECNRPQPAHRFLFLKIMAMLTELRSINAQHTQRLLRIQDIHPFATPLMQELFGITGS
human Retinoid X Receptor beta (RXRb), RXRB (gene 6257), sequence (P28702 whole entry, looked up, the tested form may be a part): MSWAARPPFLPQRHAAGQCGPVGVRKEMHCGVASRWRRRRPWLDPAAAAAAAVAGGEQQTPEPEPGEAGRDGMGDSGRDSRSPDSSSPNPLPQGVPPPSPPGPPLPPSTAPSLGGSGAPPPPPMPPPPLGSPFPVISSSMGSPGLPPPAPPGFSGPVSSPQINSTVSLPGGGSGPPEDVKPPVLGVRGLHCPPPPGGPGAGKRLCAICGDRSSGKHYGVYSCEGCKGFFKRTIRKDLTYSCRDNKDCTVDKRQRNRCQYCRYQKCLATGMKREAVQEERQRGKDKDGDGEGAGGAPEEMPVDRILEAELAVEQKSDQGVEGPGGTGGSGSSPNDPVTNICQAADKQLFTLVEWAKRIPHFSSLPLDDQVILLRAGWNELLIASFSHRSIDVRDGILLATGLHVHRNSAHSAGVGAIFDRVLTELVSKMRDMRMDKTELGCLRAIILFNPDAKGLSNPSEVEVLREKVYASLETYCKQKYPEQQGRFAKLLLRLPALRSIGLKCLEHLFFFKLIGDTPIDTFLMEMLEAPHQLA
human Thyroid Receptor alpha (THRa1), THRA (gene 7067), sequence (P10827 whole entry, looked up, the tested form may be a part): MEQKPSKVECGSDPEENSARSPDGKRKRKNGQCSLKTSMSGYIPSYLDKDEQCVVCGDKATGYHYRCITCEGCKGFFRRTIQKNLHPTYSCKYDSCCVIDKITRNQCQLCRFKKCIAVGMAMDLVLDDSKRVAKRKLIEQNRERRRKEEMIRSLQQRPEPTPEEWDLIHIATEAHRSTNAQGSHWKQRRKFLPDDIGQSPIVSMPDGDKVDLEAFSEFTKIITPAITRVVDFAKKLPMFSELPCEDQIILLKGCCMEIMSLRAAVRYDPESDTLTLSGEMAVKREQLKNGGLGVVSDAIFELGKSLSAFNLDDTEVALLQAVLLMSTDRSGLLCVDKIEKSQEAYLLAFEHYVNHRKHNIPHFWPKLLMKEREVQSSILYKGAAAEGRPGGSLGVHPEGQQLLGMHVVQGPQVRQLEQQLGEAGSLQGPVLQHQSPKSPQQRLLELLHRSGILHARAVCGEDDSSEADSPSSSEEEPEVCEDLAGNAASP
Retinoic acid receptor RXR-alpha (Homo sapiens), sequence (P19793 whole entry, looked up, the tested form may be a part): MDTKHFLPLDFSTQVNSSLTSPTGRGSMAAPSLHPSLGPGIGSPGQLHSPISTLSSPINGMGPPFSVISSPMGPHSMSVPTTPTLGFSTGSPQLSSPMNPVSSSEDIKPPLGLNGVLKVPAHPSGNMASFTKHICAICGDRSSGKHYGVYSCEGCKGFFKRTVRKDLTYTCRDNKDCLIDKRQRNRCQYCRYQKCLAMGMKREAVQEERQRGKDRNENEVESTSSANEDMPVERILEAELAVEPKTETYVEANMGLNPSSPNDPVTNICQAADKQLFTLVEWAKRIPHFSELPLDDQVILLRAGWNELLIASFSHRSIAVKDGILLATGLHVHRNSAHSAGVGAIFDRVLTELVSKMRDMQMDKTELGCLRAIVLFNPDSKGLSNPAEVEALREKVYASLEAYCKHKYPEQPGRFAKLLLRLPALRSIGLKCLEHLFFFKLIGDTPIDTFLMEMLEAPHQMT
human RAR-related Orphan Receptor gamma (RORg), RORC (gene 6097), sequence (P51449 whole entry, looked up, the tested form may be a part): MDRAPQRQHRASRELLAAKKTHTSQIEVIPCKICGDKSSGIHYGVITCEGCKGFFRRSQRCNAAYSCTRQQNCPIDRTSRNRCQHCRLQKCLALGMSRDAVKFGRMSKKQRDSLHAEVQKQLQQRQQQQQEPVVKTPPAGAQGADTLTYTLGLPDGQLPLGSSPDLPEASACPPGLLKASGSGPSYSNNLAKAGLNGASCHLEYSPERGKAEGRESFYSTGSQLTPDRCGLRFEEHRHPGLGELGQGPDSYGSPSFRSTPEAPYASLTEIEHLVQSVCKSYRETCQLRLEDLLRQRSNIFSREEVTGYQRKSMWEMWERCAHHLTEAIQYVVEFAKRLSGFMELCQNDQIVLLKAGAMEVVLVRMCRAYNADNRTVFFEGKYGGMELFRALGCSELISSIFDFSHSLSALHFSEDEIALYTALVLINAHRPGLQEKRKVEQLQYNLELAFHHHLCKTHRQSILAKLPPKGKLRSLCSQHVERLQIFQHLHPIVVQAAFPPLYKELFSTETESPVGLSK
Peroxisome proliferator-activated receptor gamma (Homo sapiens), sequence (P37231 whole entry, looked up, the tested form may be a part): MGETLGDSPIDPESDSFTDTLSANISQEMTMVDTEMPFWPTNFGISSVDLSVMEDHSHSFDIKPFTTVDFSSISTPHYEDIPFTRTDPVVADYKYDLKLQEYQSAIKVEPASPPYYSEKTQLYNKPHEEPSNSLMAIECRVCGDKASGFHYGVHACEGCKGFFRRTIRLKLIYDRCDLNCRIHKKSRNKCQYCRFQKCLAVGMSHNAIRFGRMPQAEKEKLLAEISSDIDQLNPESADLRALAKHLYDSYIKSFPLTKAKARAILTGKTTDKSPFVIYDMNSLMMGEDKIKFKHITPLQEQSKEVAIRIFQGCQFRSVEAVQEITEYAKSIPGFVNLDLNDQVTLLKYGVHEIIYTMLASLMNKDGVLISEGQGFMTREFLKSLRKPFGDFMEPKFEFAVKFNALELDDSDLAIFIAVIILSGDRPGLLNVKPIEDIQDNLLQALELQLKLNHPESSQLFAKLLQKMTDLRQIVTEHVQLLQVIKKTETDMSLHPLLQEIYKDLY
E-selectin (Homo sapiens), sequence (P16581 whole entry, looked up): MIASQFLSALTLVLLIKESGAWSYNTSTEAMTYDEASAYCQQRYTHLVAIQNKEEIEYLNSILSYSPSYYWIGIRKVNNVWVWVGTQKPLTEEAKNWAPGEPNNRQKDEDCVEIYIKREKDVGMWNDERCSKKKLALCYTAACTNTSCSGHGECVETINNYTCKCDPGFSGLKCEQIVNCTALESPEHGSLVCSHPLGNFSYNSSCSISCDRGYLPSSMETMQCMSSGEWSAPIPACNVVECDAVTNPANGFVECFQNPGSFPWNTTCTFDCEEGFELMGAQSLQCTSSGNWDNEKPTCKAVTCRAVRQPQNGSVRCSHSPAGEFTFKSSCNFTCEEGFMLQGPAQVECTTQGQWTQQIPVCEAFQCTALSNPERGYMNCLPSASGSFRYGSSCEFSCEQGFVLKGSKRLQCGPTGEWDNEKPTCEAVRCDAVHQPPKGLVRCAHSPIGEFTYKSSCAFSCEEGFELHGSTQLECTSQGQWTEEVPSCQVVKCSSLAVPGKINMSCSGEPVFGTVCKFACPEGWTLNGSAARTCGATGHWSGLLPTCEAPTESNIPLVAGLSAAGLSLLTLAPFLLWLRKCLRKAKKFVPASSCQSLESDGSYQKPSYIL

With `O=C(O)c1cn(-c2ccc(F)cc2)c2cc(N3CCNCC3)c(F)cc2c1=O`, the result in experiment [1], in experiment [2], in experiment [3], in [4], in experiment [5] and in experiment [6] was inactive. Moreover, the result in experiment [7], in experiment [8], in [9], in [10] and in experiment [11] was inactive.
Turning to `CO[Si](CCCn1c(=O)n(CCC[Si](OC)(OC)OC)c(=O)n(CCC[Si](OC)(OC)OC)c1=O)(OC)OC`, the outcome in experiment [12], in experiment [13], in experiment [14], in [15], in experiment [4] and in experiment [5] was inactive.
Consider `CN(C)CCCN`, for which the compound was called inactive in experiment [13], in experiment [14], in experiment [15], in experiment [4] and in [5].
On to `CC(C)(CO)[N+](=O)[O-]`, for which the outcome in experiment [13], in experiment [14], in [16] and in [5] was inactive.
In the case of `O=C1C(c2[nH]c3ccc(S(=O)(=O)O)cc3c2O)=Nc2ccc(S(=O)(=O)O)cc21`, the compound was classed as inactive in experiment [14], in experiment [3] and in [5].
For `CCCCCNCCCCC`, the compound was classed as inactive in [13], in experiment [14] and in experiment [17].
As usually defined, the AC50 is the concentration at which the activity in the assay is half-maximal. With `CC[C@]12CCCN3CCc4c(n(c5ccccc45)[C@@](O)(C(=O)OC)C1)[C@@H]32`, the AC50 in experiment [14] is 2.99 µM (active); in experiment [5] it was 28.5 µM (active). The result in experiment [4] was inactive.
Consider `C=C(C)[C@@H]1CC[C@@H](C)C[C@@H]1O`, for which the outcome in [15] was inactive.
`CC(=O)[O][Al][O]C(C)=O`: the compound was called inactive in experiment [14], in experiment [16] and in experiment [5]. Besides, the AC50 in experiment [4] is 44.5 µM (active).
For `CC(C)(N)CO`, the call in experiment [14], in [15] and in experiment [4] was inactive.
As to `COc1c(Cl)c(Cl)c(Cl)c(Cl)c1Cl`, the AC50 is 10.3 µM (active) in experiment [14], 29.1 µM (active) in experiment [15] and 6.22 µM (active) in [4]. Further, the call in experiment [5] was inactive.
`CC1(C)OC[C@@H]2O[C@@]3(C(=O)O)OC(C)(C)O[C@H]3[C@@H]2O1`: the call in [18], in [14] and in experiment [3] was inactive.
`CC(=O)OCCOC(C)=O`: the call in experiment [16], in [3], in [15] and in [5] was inactive.
Turning to `N#Cc1nc(Cl)c(Cl)c(Cl)c1Cl`, the AC50 in [13] is 0.206 µM (active); in [3], 2.56 µM (active). The result in [16] and in experiment [15] was inactive.
On to `CN1Cc2c(N)cccc2C(c2ccccc2)C1` (stereo unspecified), for which the compound was called inactive in [18], in experiment [13], in experiment [14], in [17] and in experiment [15].
`O=C(O)c1ccc(C(=O)O)cc1`: the compound was called inactive in [14], in experiment [3] and in experiment [5].
As for `CCCCNC(=O)NS(=O)(=O)c1ccc(N)cc1`, the compound was called inactive in [18] and in experiment [17].
Take `O=C(O)c1ccc([N+](=O)[O-])cc1`: the result in experiment [1], in experiment [2], in experiment [4], in [5], in experiment [6] and in experiment [7] was inactive. The outcome in experiment [8], in experiment [9], in [10] and in experiment [11] was inactive.
Consider `COc1ccc(NC(=O)CC(C)=O)cc1`, for which the compound was classed as inactive in [13], in [14], in [3] and in experiment [15].
For `CCCCCCCCCOC(C)=O`, the result in [13], in experiment [14], in [15], in [4] and in [5] was inactive.
Regarding `CC(=O)OCC=Cc1ccccc1`, the AC50 in [13] was 9.38 µM (active). The call in experiment [14] and in experiment [3] was inactive.
For `CC(C)(C)c1cc(CCC(=O)NN)cc(C(C)(C)C)c1O`, the result in experiment [14] and in experiment [4] was inactive.
Consider `CC(C)C1CCC(O)CC1` (stereo unspecified), for which the call in experiment [13], in experiment [14], in experiment [15] and in experiment [5] was inactive.
